This is an account of results in PubChem BioAssay (NCI).

The panel holds about 83,000 compounds, 20% with a hit somewhere; the sample as a whole holds those more often.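 Interpretation: 100, growth as untreated; towards 0, rising growth inhibition; 0, no net growth; 0 to -100, cell death. Compounds scoring below 10 were considered active.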 Values without a mark were called inactive. The source made the active and inactive calls.

Some test systems named below: EKVX NSCLC; SN12C renal; UO-31 renal; TK-10 renal; ACHN renal; CAKI-1 renal; MOLT-4 leukemia; CCRF-CEM leukemia; A498 renal.
Holding throughout (assay): NCI-60 one-dose screen, 48 h (100 = growth as untreated, 0 = no growth, -100 = all killed)
Common to all, as to details: 10 µM unless noted

On to `COc1cc(-c2nc(SC(C)C)n(C(C)C)c(=O)c2C#N)ccc1OCc1ccccc1`, for which the growth with EKVX NSCLC was 81.3%; with SN12C renal it was 16.2%; with UO-31 renal it was 56.8%; in the test on TK-10 renal, 42.1%; in the test with ACHN renal it was 32.5%; in the test with CAKI-1 renal, 54.8%. Moreover, the growth in the test on MOLT-4 leukemia is 22.1%.

With `Nc1nc(-c2cccc([N+](=O)[O-])c2)c(N=Nc2ccc([N+](=O)[O-])cc2Cl)s1`, the growth was 6.7% (active) in the test on EKVX NSCLC; 10.5% in the test with UO-31 renal; 22.7% with TK-10 renal; 7.06% (active) in the test on ACHN renal; 4.29% (active) in the test with CAKI-1 renal; 13% with CCRF-CEM leukemia. The growth in the test with MOLT-4 leukemia was 7.78% (active).

On to `CN1CCN(Cc2ccc(NC(=O)c3cncc(C#Cc4cnn5cccnc45)c3)cc2C(F)(F)F)CC1`, for which the growth in the test with EKVX NSCLC is 46.6%; with SN12C renal it was 8.93% (active); with UO-31 renal, 22.3%; with TK-10 renal, 32.8%; in the test with ACHN renal, 11.2%; in the test on CAKI-1 renal, 21.6%. Also, the growth with CCRF-CEM leukemia is 2.51% (active); in the test with MOLT-4 leukemia, 6.57% (active).

As for `C[C@@H]1C[C@H]2C(=O)O[C@@H](C)C(NC(=O)[C@H](Cc3cc(F)cc(F)c3)NC(=O)Nc3ccc(C4CC4)cc3F)C(=O)N3CCC[C@H]3C(=O)N3CCCC[C@H]3C(=O)N[C@@H](CO)C(=O)N2C1` (stereo partly specified), the growth is 30.2% in the test on EKVX NSCLC; 18.7% with SN12C renal; 25.8% with UO-31 renal; 52.6% in the test with TK-10 renal; 28.6% with ACHN renal; 18.6% in the test on CAKI-1 renal. Also, the figures for the growth in the test with CCRF-CEM leukemia and in the test on MOLT-4 leukemia were 31.2% and 39.7%, respectively.

As for `CN1CCN(c2nc(-c3csc(-c4ccccc4)n3)cc3ccccc23)CC1`, the growth in the test on EKVX NSCLC was 63.5%; with SN12C renal, 50.2%; with TK-10 renal, 73.3%; in the test on ACHN renal, 16.1%; with CAKI-1 renal, 21.2%; with CCRF-CEM leukemia, 14.2%. The growth in the test on MOLT-4 leukemia is 4.08% (active).

As to `CC1(C)[C@@H](O)CC[C@]2(C)[C@H]3CC[C@@H]4[C@H]5[C@H](C(=O)/C=C\c6ccncc6)CC[C@]5(O)CC[C@@]4(C)[C@]3(C)CC[C@@H]12`, the growth in the test on EKVX NSCLC is 42.8%; in the test on SN12C renal, 75.1%; with TK-10 renal, 100%; with ACHN renal, 52.5%; in the test on CAKI-1 renal it was 35.1%; in the test with A498 renal, 46.6%. Moreover, the growth in the test on CCRF-CEM leukemia is 8.75% (active); in the test on MOLT-4 leukemia, 27.9%.

On to `COc1ccc(CCN2C(=O)CSC2=S)cc1`, for which the growth with EKVX NSCLC is 96%; in the test with SN12C renal, 88.8%; with UO-31 renal it was 92%; in the test on TK-10 renal it was 65.1%; in the test on ACHN renal, 99.1%; in the test with CAKI-1 renal, 82.1%. Besides, the growth is 75.3% with CCRF-CEM leukemia and 94.6% with MOLT-4 leukemia.

As for `CNCc1cccc2c1OCCCCCCC(C)(O)CC(C)(C)S(=O)(=O)c1ccc(cc1)-c1cnc(N)c(n1)C(=O)N2` (stereo unspecified), the growth in the test with EKVX NSCLC was 62.7%; with SN12C renal, 16.6%; in the test with UO-31 renal, 23.7%; in the test with TK-10 renal, 65.4%; in the test on CAKI-1 renal it was 17.6%; in the test with CCRF-CEM leukemia it was 4.37% (active). The growth in the test on MOLT-4 leukemia is 2.61% (active).

With `CCC(NC(c1cc2cccc3ccc4cccc1c4c32)c1nnnn1C(C)(C)C)C1CCCCC1` (stereo unspecified), the growth in the test on EKVX NSCLC was 92.1%; in the test with SN12C renal, 80.8%; in the test with UO-31 renal it was 72.1%; with TK-10 renal, 80.6%; in the test on ACHN renal, 54.5%; with CAKI-1 renal, 63.1%. The growth in the test with CCRF-CEM leukemia is 58.1%; in the test on MOLT-4 leukemia, 47.2%.

In the case of `Cc1ccc(N2C(=O)/C(=C/C=C/c3ccco3)SC2=S)cc1`, the growth is 95.4% in the test with EKVX NSCLC; 91.4% in the test with SN12C renal; 84% with UO-31 renal; 117% in the test on TK-10 renal; 101% in the test with ACHN renal; 90.4% with CAKI-1 renal. Moreover, the growth with MOLT-4 leukemia was 9.93% (active).

Turning to `COc1cc(OC)c(S(N)(=O)=O)cc1C(=O)/C=C/c1ccc(Cl)cc1`, the growth is 29.8% with EKVX NSCLC; 16% in the test on SN12C renal; 7.22% (active) in the test on UO-31 renal; -5.25% (active) in the test with TK-10 renal; 11.6% in the test on ACHN renal; 21.5% in the test with CAKI-1 renal. Also, the growth in the test with MOLT-4 leukemia is 3.62% (active).

Regarding `Cc1cc2ncc(-c3cc4ccccc4c(N4CCN(C)CC4)n3)nc2cc1C`, the growth in the test with EKVX NSCLC was 73.8%; in the test with SN12C renal, 31.5%; in the test on UO-31 renal, 4.16% (active); with TK-10 renal, 67.2%; in the test with ACHN renal it was -42.1% (active); in the test with CAKI-1 renal, 30.2%. The figures for the growth with CCRF-CEM leukemia and with MOLT-4 leukemia were 1.37% (active) and -8.83% (active), respectively.

`COc1cc(OC)c(S(N)(=O)=O)cc1C(C)=O`: the growth was 102% in the test with EKVX NSCLC; 97.4% in the test with UO-31 renal; 94.9% with TK-10 renal; 107% in the test on ACHN renal; 95.6% in the test with CAKI-1 renal; 109% in the test on CCRF-CEM leukemia.

`COc1cc(-c2nc3sccn3c2-c2ccnc(S(C)(=O)=O)n2)ccc1F`: the growth in the test with EKVX NSCLC is 87.3%; in the test on UO-31 renal, 85.2%; in the test with TK-10 renal, 120%; in the test with ACHN renal it was 90.4%; in the test with CAKI-1 renal it was 85.2%; with A498 renal it was 95.1%. The growth in the test on CCRF-CEM leukemia was 92.1%; with MOLT-4 leukemia, 83.5%.

Consider `CCOC(=O)c1c(Nc2ccccc2)nn2c(-c3cccs3)ccnc12`, for which the growth in the test on EKVX NSCLC is 88.8%; in the test with SN12C renal, 91%; in the test with TK-10 renal, 107%; in the test with ACHN renal, 88.3%; in the test on CAKI-1 renal, 78.8%; in the test on CCRF-CEM leukemia it was 58.8%. The growth in the test with MOLT-4 leukemia was 74.5%.

For the compound `COc1ccc(-c2nc3cc(Cl)c(Cl)cc3n2CC(=O)N=Nc2c(O)[nH]c3ccc(OC)cc23)cc1`, the growth in the test with EKVX NSCLC was 62.9%; in the test on SN12C renal, 49.7%; in the test on UO-31 renal it was 69.9%; with TK-10 renal, 97.3%; in the test on ACHN renal it was 43.5%; with CAKI-1 renal, 59.4%. For the same compound, the growth with CCRF-CEM leukemia was 61.6%; in the test on MOLT-4 leukemia, 78.7%.

For the compound `COc1ccc(NC2=C(Cl)C(=O)c3nc(C)ccc3C2=O)cc1OC`, the growth in the test on EKVX NSCLC was 50.8%; with SN12C renal it was 90.5%; with UO-31 renal, 100%; in the test with TK-10 renal it was 149%; in the test on ACHN renal, 95%; in the test with A498 renal, 82.6%. In addition, the growth in the test on CCRF-CEM leukemia is 15.3%; in the test on MOLT-4 leukemia, 69.8%.

`COc1ccc(/C=C/C(=O)c2cc(S(N)(=O)=O)c(OC)cc2OC)cc1`: the growth with EKVX NSCLC was 92.1%; in the test on SN12C renal, 61.1%; with UO-31 renal, 72.4%; in the test with TK-10 renal, 92.9%; in the test on ACHN renal it was 81.1%; in the test with CAKI-1 renal, 63.5%. Also, in the test on MOLT-4 leukemia, the growth was 71.1%.

Turning to `Nc1nc(-c2cccc([N+](=O)[O-])c2)c(N=Nc2ccc(Br)cc2)s1`, the growth in the test with EKVX NSCLC is 8.7% (active); in the test with SN12C renal, -26.8% (active); in the test on UO-31 renal it was -80.3% (active); in the test on TK-10 renal, -96.2% (active); in the test on ACHN renal, -96.7% (active); in the test on CAKI-1 renal it was -87.9% (active). Also, the growth in the test with MOLT-4 leukemia was 29.5%.
